Source: PubChem (National Center for Advancing Translational Sciences (NCATS))
DT40 TDP1 CPT: growth inhibition of DT40 Tdp1-/-;hTDP1 cells with camptothecin (screen for TDP1 inhibitors); chicken DT40 Tdp1-/-;hTDP1 cells + 20 nM CPT, ATP luminescence, 48 h; actives 12% (n = 420,000); AID 686979; Potency, µM (top dose mostly 46.2 µM), actives largely listed as inhibitors; note: nearly all actives have a fitted effect of over 55% in size
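Cell growth measured by CellTiter-Glo luminescence after a minimum 48 h, 37 C compound exposure with 20 nM CPT in Tdp1-knockout DT40 cells stably expressing hTDP1, seeded 400/well; qHTS titration format.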
IL-1B inflam inh: inflammasome signaling inhibition, IL-1 beta readout; THP-1 LPS/ATP IL-1B secretion, AlphaLISA, 16 h; hits give low values; activity change, % at 57.5 µM; actives 4.7% (n = 360,000); AID 743279; in the data active = activity change below about -50%; inconclusive = mostly about -30% to -49%
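THP-1 cells pretreated 1 hr with compounds (up to 57.5 uM final), then stimulated with LPS (250 ng/mL final) plus ATP (1.25 mM final); secreted IL-1B measured by AlphaLISA after 16 hr, decreased signal indicating inhibition.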
HT1080 IDH1KD tx: kills HT-1080 cells with IDH1 knockdown; HT-1080 IDH1 knockdown viability, ATP luminescence, 48 h; Potency, µM (top dose mostly 46.1 µM), most hits filed as cytotoxic; actives 2% (n = 360,000)
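Using the IDH1-knockdown HT-1080 line run in the same batch and compound series as the NT line, viability after 48 h at 37 °C was determined by CellTiter-Glo luminescence and expressed as % activity.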
HT1080-NT tox: kills 2HG-producing HT-1080-NT fibrosarcoma cells. HT-1080-NT fibrosarcoma viability, CellTiter-Glo ATP luminescence, 48 h. AID 686970. Potency, µM (titrated, usually from 46.1 µM), usual class: cytotoxic. actives 1.6% (n = 360,000);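 note: NT is the 2HG producing partner of a matched IDH1 knockdown line; nearly all actives have a fitted effect of over 55% in size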
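Toxicity toward the 2HG-producing NT line was scored as %Activity, normalised to DMSO and no-cell wells, from CellTiter-Glo luminescence after 48 hours' treatment.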
TDP1 cell noCPT: qHTS for Inhibitors of human tyrosyl-DNA phosphodiesterase 1 (TDP1): qHTS in cells in absence of CPT | Potency, µM (doses to about 46.2 µM), actives largely listed as inhibitors | DT40 Tdp1-/- hTDP1 cells, no CPT, ATP luminescence, 48 h | actives 15% (n = 420,000); note: nearly all actives have a fitted effect of over 55% in size
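No-CPT arm: Tdp1-/-;hTDP1 DT40 cells (400/well) plus compounds, incubated ≥48 hr at 37 °C. Readout CellTiter-Glo luminescence.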
Large screens that a line does not name were inactive. Rows were chosen to be rich in hits. Some 19% of all compounds tested hit in one or more screens of this group. Unless noted, calls come from the whole dose curve; as a rule, active = well fitted curve in the direction sought with a large enough effect; inconclusive = small, poorly fitted or top-dose-only effect, or another doubt; inactive = no such curve, though single readings can be large; an effect the other way counts as inactive or inconclusive.

Cc1cc(NC(=O)Cc2cccs2)nn1CC(=O)NCc1ccco1	none
CCOC(=O)c1[nH]c2ccccc2c1NC(=O)c1ccc(OCC)cc1	none (no result: IL-1B inflam inh, HT1080 IDH1KD tx, HT1080-NT tox)
CCc1ccccc1Nc1nn2c(=O)c3ccc(C(=O)NCCC4=CCCCC4)cc3nc2s1	DT40 TDP1 CPT 16.4µM, TDP1 cell noCPT 14.6µM (no result: IL-1B inflam inh, HT1080 IDH1KD tx, HT1080-NT tox)
O=C(O)COc1ccccc1/C=N/NC(=O)c1cc(-c2ccc(Cl)cc2)nc2ccccc12	TDP1 cell noCPT 6.51µM
CCC(C)Sc1ccc([C@H]2N[C@@](Cc3ccccc3)(C(=O)OC)[C@H]3C(=O)N(CC)C(=O)[C@@H]23)cc1OC (some centres not stated)	DT40 TDP1 CPT inconclusive, TDP1 cell noCPT 20.6µM
COc1ccc(C(=O)NCCNc2nc3c(C)cccc3cc2C#N)cc1	DT40 TDP1 CPT inconclusive, IL-1B inflam inh inconclusive, TDP1 cell noCPT 21µM
NC(c1ccccc1)c1csc(NC(=O)NCC2CCCCC2)n1 (configuration not stated)	HT1080 IDH1KD tx inconclusive, HT1080-NT tox inconclusive
Cc1coc2c(C)c3oc(=O)c(CCC(=O)NCCc4ccccc4)c(C)c3cc12	DT40 TDP1 CPT 13µM, TDP1 cell noCPT 16.4µM (no result: IL-1B inflam inh, HT1080 IDH1KD tx, HT1080-NT tox)
COCc1nn2c(N)c(-c3ccccc3)cnc2c1-c1ccccc1	none
Cc1ccc(S(=O)(=O)N2CCN(c3ncnc4c3cnn4-c3ccccc3)CC2)cc1	none
CCOC(=O)C1=CCN(S(=O)(=O)c2ccccc2Cl)C1c1ccccc1 (configuration not stated)	DT40 TDP1 CPT inconclusive, TDP1 cell noCPT 23.1µM
CC(C)c1ccc(NC(=O)C2CCN(S(C)(=O)=O)CC2)cc1	DT40 TDP1 CPT inconclusive, TDP1 cell noCPT inconclusive
CC(Oc1ccc(Cl)cc1)c1ccnn1S(=O)(=O)c1ccccc1 (configuration not stated)	none
COc1cccc(/C=C/C(=C2\C(=O)N(c3ccccc3)N=C2C)c2ccc(Br)cc2)c1OC	TDP1 cell noCPT inconclusive
CCOc1cc(/C=N/n2cnnc2)ccc1OCC(=O)Nc1ccccc1OC	TDP1 cell noCPT 8.2µM
O=C1C=C(N2CCOCC2)c2cccc3cccc1c23	TDP1 cell noCPT 15µM
CN(C)S(=O)(=O)c1cccc(NC(=S)Nc2cc(Cl)cc(Cl)c2)c1	DT40 TDP1 CPT 25.9µM, IL-1B inflam inh -70.4, TDP1 cell noCPT 23.1µM
CC(C)N(Cc1ccccc1)C(=O)c1cc2ccc3cccnc3c2[nH]1	DT40 TDP1 CPT 16µM, TDP1 cell noCPT 18µM (no result: IL-1B inflam inh, HT1080 IDH1KD tx, HT1080-NT tox)
CC(C)CC1(C)NC(=O)N(CC(=O)Nc2ccccc2Br)C1=O (configuration not stated)	none
CCOC(=O)N1CC(=O)Nc2ccc(Br)cc2C1c1ccccc1 (configuration not stated)	DT40 TDP1 CPT inconclusive
Cc1ccc2nc(NCc3ccccc3)[nH]c2c1	DT40 TDP1 CPT 4.11µM, IL-1B inflam inh -72.7, HT1080 IDH1KD tx 3.66µM, HT1080-NT tox 5.8µM, TDP1 cell noCPT 4.61µM
O=C(O)COc1ccc(OCCNC[C@H](O)COc2ccccc2)cc1	none (no result: IL-1B inflam inh, HT1080 IDH1KD tx, HT1080-NT tox)
O=C(NCc1ccco1)C(c1ccccc1)N(C(=O)Cc1cccs1)c1ccccc1F (configuration not stated)	DT40 TDP1 CPT inconclusive, IL-1B inflam inh inconclusive, TDP1 cell noCPT 26µM
COc1ccc(CNC(=O)C2CCN(S(=O)(=O)c3cccc4nsnc34)CC2)cc1	TDP1 cell noCPT inconclusive
CCCCN(C)Cc1cc(=O)oc2cc3c(cc12)CCCC3	DT40 TDP1 CPT inconclusive, TDP1 cell noCPT inconclusive
CCCC(=O)Nc1c(C(=O)OCC)[nH]c2ccccc12	IL-1B inflam inh -54, HT1080-NT tox inconclusive, TDP1 cell noCPT 1.8µM
Cc1sc(NC(=O)CSc2nnc(C)c(=O)[nH]2)c(C#N)c1C	none
Cc1nnc(C)n1/N=C/c1cc(Br)cc(Br)c1O	HT1080 IDH1KD tx inconclusive, HT1080-NT tox inconclusive
O=C(CNC(=O)C1CCCCC1)OCC(=O)c1ccc2c(c1)CCC2	none (no result: IL-1B inflam inh, HT1080 IDH1KD tx, HT1080-NT tox)
CN(C)Cc1csc(NC(=O)Nc2ccccc2Oc2ccccc2)n1	DT40 TDP1 CPT inconclusive, IL-1B inflam inh -104.0, HT1080 IDH1KD tx inconclusive, HT1080-NT tox 16.4µM, TDP1 cell noCPT inconclusive
CC(C)C[C@H]1CNC(=S)N1CC1CCCN1C[C@H](Cc1ccccc1)N1C[C@H](Cc2ccc(O)cc2)N(CC2CCCCC2)C1=S (some centres not stated)	DT40 TDP1 CPT inconclusive, IL-1B inflam inh inconclusive, HT1080 IDH1KD tx inconclusive, TDP1 cell noCPT inconclusive
Cc1ccc(S(=O)(=O)N2CCN(c3ncccn3)CC2)cc1C	DT40 TDP1 CPT 5.8µM, TDP1 cell noCPT inconclusive
Cc1csc2nc(O)c(C(=O)NCC3CCCO3)c(=O)n12 (configuration not stated)	none
Cc1cnc(CNc2ncncc2-c2ccccc2C(F)(F)F)cn1	DT40 TDP1 CPT inconclusive (no result: IL-1B inflam inh, HT1080 IDH1KD tx, HT1080-NT tox)
CCCCNC(=O)c1onc(CSc2cccc(C)c2)c1C(=O)O	none
O=[N+]([O-])c1ccc(/C=N/Nc2nc(N3CCCCC3)nc(N3CCCCC3)n2)o1	DT40 TDP1 CPT inconclusive, TDP1 cell noCPT 18.4µM
COc1ccccc1C1C(C(=O)c2cc3ccccc3o2)=C(O)C(=O)N1CCN1CCOCC1 (configuration not stated)	none
CCc1ccc(NC(=O)C2CCN(C(=O)N3CCOc4ccccc43)CC2)cc1	DT40 TDP1 CPT 25.9µM, TDP1 cell noCPT inconclusive
CCOc1ccc(/C=C/C(=O)NCCc2ccc(OC)c(OC)c2)cc1	DT40 TDP1 CPT inconclusive, TDP1 cell noCPT 23.1µM
CCCn1c(N)c(N(CCOC)C(=O)CCC2CCCCC2)c(=O)[nH]c1=O	none
CC(C)(C)OC(=O)N1CCOCCOCCN(C(=O)OC(C)(C)C)CCOCC1	none
Cc1cc(C)c(C#N)c(SCc2nnc(-c3ccccc3[N+](=O)[O-])o2)n1	DT40 TDP1 CPT 26µM, HT1080-NT tox inconclusive, TDP1 cell noCPT 21µM
CCOc1ccc(CNC(=O)Cn2nc(C)c3nn(-c4ccc(Cl)cc4)c(C)c3c2=O)cc1	none (no result: IL-1B inflam inh, HT1080 IDH1KD tx, HT1080-NT tox)
